# Screening results as filed in PubChem.
# FMDV inh – High Throughput Screening for Foot and Mouth Disease Virus Antivirals; actives 1.2% (n = 410,000); FMDV antiviral cell-based qHTS; Potency, µM (series often up to 57.9 µM), without a hit: top-dose activity change, negative = inhibition, most hits filed as inhibitors; AID 1159524, 2015; calls by dose curve; tested in HEK293T cells; also: read-out not given here; potency is read from the fitted curve at half-maximal effect; nearly all actives have a fitted effect of over 45% in size
# HCV inhibitor – qHTS Assay for Inhibitors of Hepatitis C Virus (HCV); Huh7.5.1 HCVcc-Cre infection, luciferase reporter, 44 h; Potency, µM (titrated, usually from 41.8 µM), inactives show at the highest dose activity change, negative = inhibition, hits mostly inhibitors; actives 3.4% (n = 340,000); AID 651820, 2012; active = well fitted inhibition curve with a large enough effect; inconclusive = small, poorly fitted or top-dose-only effect, or another doubt; inactive = no such curve, though single readings can be large or run the other way; also: potency is read from the fitted curve at half-maximal effect
#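 After 44 h co-culture of compound, cells and HCVcc-Cre (~0.5 moi), substrate is added for 15 min at room temperature and luciferase measured over 15 sec. Cells were seeded at 1,000/well and pre-cultured 4 h.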
# Marburg entry inh – qHTS for inhibitors of binding or entry into cells for Marburg Virus; Marburg virus pseudotyped entry inhibition, cell reporter; Potency, µM (doses to about 37.8 µM), for the others: at the highest dose activity change, negative = inhibition, hits mostly inhibitors; actives 1.8% (n = 300,000); calls by dose curve; tested in HEK293 cells; also: potency is read from the fitted curve at half-maximal effect
# HCMV inh – qHTS Assay for inhibitors of the human cytomegalovirus (HCMV); HFF cells, HCMV-luciferase reporter, 72 h; hits give low values; activity change, negative = inhibition, % at 57.5 µM; actives 4.5% (n = 410,000); AID 1259415, 2018; in the data active = activity change below about -60%; inconclusive = no clear call, values can overlap the other calls; inactive = above about -39%
#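 After 16 h attachment at 37C, HFF cells received test compound and HCMV-luciferase (1 PFU/cell); reporter luminescence read 72 h later, data normalized against buffer-only and known inhibitor Salinomycin.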
# Lassa entry inh – qHTS for Inhibitors of binding or entry into cells for Lassa Virus. Potency, µM (series often up to 37.9 µM), for the others: at the top dose activity change, negative = inhibition, usual class: inhibitors. AID 540256, 2011. actives 1.2% (n = 300,000). Lassa virus pseudotype entry inhibition, cell reporter; calls by dose curve; tested in HEK293 cells; also: potency is read from the fitted curve at half-maximal effect; nearly all actives have a fitted effect of over 50% in size
# * marks the source's active call; other numbers are inactive results; ? = inconclusive; nt = no result given; ! = not confirmed by another sample; [ ] = another dose, or the depositor's remark. Hits are enriched below; roughly 7.9% of the tested compounds scored in any of these assays. % is scaled to controls: 0 for no effect and ±100 for the full control effect.
SMILES,FMDV inh,HCV inhibitor,Marburg entry inh,HCMV inh,Lassa entry inh
C=CCOC(=O)C1=C(C)OC(N)=C(C#N)[C@@]12C(=O)N(CN1CCOCC1)c1ccccc12,nt,nt,16.5%[46.1 µM],nt,nt
COc1ccc(-c2nnc3sc(COc4ccccc4)nn23)cc1,15.4%,-13.1%,16.4%,5.5,-6.1%
O=C(NCCc1c[nH]c2ccccc12)C(=O)c1c[nH]c2ccccc12,6.5%,6.1%,nt,-8.1,nt
O=C(c1cc2nc(-c3ccccc3)cc(-c3ccccc3)n2n1)N1CCCC1,45.4%,?,?,0.6,-16.8%[46.1 µM]
COc1ccc(-c2ccc3c(c2)COCC(=O)N3CCN2CCOCC2)cc1,nt,nt,nt,-16.5,nt
COC(=O)c1ccccc1NC(=O)Nc1cccc(OCc2cc(=O)n3cccc(C)c3n2)c1,0.0%,nt,nt,-18.2,3.2%[46.1 µM]
CO[C@@H]1CN(C)C(=O)c2ccc(NC(=O)C3CCCC3)cc2OC[C@@H](C)N(Cc2ccc(F)cc2)C[C@H]1C,-13.7%,nt,nt,-63.4*,nt
CC1(C)OC(=O)C2=C(C[C@@H](CCc3ccccc3)O[C@H]2C2CCCC2)O1,0.0%,nt,nt,-2.6,nt
CN(c1cc2c(c3c1ccn3C)C1CCC2O1)C(C)(C)C (centres undefined),nt,nt,nt,nt,3.53µM*
Cc1nn(-c2ccccc2)c(C)c1/C=N/NC(=O)c1cccs1,20.6%,?,11.2µM*,32.6,3.16µM*
CCCCCCC[N+](CC)(CC)CCCCc1ccc(Cl)cc1,17.8µM*,?,nt,-100.5*,nt
Cc1ccc(Nc2nc3nonc3nc2Nc2cccc(C(F)(F)F)c2)cc1Cl,?,nt,?,-99.6*,?
N#Cc1ccccc1NC(=O)CSc1nnc(-c2ccccc2)n1-c1ccccc1,?,1.5%,?,?,?
COc1ccccc1-c1noc(-c2ccccc2C(=O)Nc2cccnc2)n1,-6.1%,11.2µM*,-19.3%,76.6,-18.6%
N#Cc1c(NC(=O)CSc2ncn[nH]2)sc2c1CCCCC2,8.91µM*,?,0.461µM*,-63.7*,-82.4%[14.3 µM]
Cc1ccc(CCNC(=O)C(C)n2nc(C)c3c(C)n(-c4ccc(C)cc4)nc3c2=O)cc1 (centres undefined),11.2µM*,nt,nt,-62.1*,?
O=C(NCCCN1CCOCC1)c1cc2c([nH]c3ccccc32)c(-c2cccc(Br)c2)n1,?,?,nt,-20.7,nt
COC(=O)c1ccccc1NC(=O)N1CCN(c2ccc(F)cc2)CC1,-22.9%,-28.2%,nt,-62.5*,nt
Cc1ccc(CCNc2nc3c(S(=O)(=O)c4ccccc4)nnn3c3ccsc23)cc1,-6.8%,nt,nt,-7.6,-2.8%[46.1 µM]
O=C(Nc1ccccc1Cl)C1CC(=O)N(Cc2ccco2)C1 (centres undefined),-9.6%,27.8%,nt,9.1,nt
CC(C)Oc1ccc(C(=O)NC2CCCCC2)cc1,38.9%,0.0%,-1.5%,42.8,-19.5%
Cc1cc(C)c(NC(=O)c2ccc3nccnc3c2)c(C)c1,2.9%,2.5%,0.3%[46.1 µM],-71.6*,4.2%
COc1cc(/C=N/n2c(-c3ccccc3)n[nH]c2=S)cc(OC)c1OC,-28.6%,5.8%,?,28.4,?
COC(=O)N1CCC2(CC1)CCN(c1ncccn1)CC2,-14.3%,nt,nt,nt,nt
Cc1ccc(/C=C2/NC(=O)N(c3ccccc3)C2=O)o1,21.6%,-15.2%,2.6%,?,19.9%
SMILES,FMDV inh,HCV inhibitor,Marburg entry inh,HCMV inh,Lassa entry inh
O=C(NCCc1ccccc1)c1ccc2c(c1)N(Cc1ccc(F)cc1)C(=O)CS2,?,nt,nt,-1.8,-22.4%[46.1 µM]
O=C(N[C@H]1CC[C@@]23CCCN2C(=O)CCC[C@H]3[C@H]1Cc1ccccc1)c1cccc(Cl)c1,nt,nt,nt,-65.2*,nt
COc1cccc(OC)c1C1=NCC(=O)Nc2c1oc1ccc(Br)cc21,0.0%,?,?,-94.8*,?
Oc1ccc(NCc2ccc(OCc3ccccc3)cc2)cc1,23.5%,-23.4%,?,-62.9*!,?
CCOC(=O)c1c(NC(=O)C(C)Sc2cn(CCNC(=O)c3c(F)cccc3F)c3ccccc23)sc2c1CCC2 (centres undefined),-13.1%,nt,7.94µM*,-14.7,-16.6%[46.1 µM]
N/C(=N\OC(=O)c1ccccc1[N+](=O)[O-])c1ccccn1,-57.7%,-15.8%,?,-29.3,?
O=C(CCc1ccccc1)Nc1ccnn1C1CCN(C/C=C/c2ccccc2)CC1,-26.2%,-21.2%,nt,-9.7,nt
CCCC1/C(=N/O)CC(c2ccccc2)NC1c1ccccc1 (centres undefined),?,-13.5%,?,-101.2*,-29.8%[46.1 µM]
O=[N+]([O-])c1ccc(-n2nnnc2-c2ccccc2)c([N+](=O)[O-])c1,31.6µM*,35.5µM*,14.6µM*,-97.8*,?
COc1ccc(OC)c(Nc2nc(N(C)c3ccccc3)nc(N)c2[N+](=O)[O-])c1,-27.8%,5.01µM*,nt,37.7,nt
O=C(CN1C(=O)COc2ccc(S(=O)(=O)N3CCCC3)cc21)N1CCN(c2ccccc2F)CC1,0.2%,nt,-14.7%[46.1 µM],-3.3,?
CCc1ccc(/C=C2\SC(=S)N(CCCC(=O)Nc3nccs3)C2=O)cc1,13.8%,13.0%,2.5%,-93.5*,4.9%
CSc1ncc(Cl)c(C(=O)Nc2nnc(SC)s2)n1,-22.9%,5.7%,-0.9%,-3.5,15.5%
Cc1ccccc1NC(=O)c1cccc2nc3ccccc3nc12,-27.9%,?,-1.4%[46.1 µM],-73.2*,-5.2%
CC1CCCN(CCCNC(=O)C2CCN(S(=O)(=O)N3CCC4(CC3)OCCO4)CC2)C1 (centres undefined),-9.8%,?,nt,0.0,nt
CC(=O)Nc1ccc(NC(=O)C(C)OC(=O)/C=C/c2cn(-c3ccccc3)nc2-c2cccnc2)cc1 (centres undefined),?,?,?,-94.1*,?
COc1ccc(Cn2c(=O)c3oc4ccccc4c3n(Cc3cccc(C)c3)c2=O)cc1,-5.1%,nt,nt,-11.7,13.8%[46.1 µM]
O=C(C1CC1)N1CCc2sccc2C1c1ccc(Cl)cc1 (centres undefined),?,-17.0%,?,-24.3,?
COc1ccc(/C=N\NC(=O)c2ccccc2OC)cc1COc1ccccc1C,-12.9%,?,?,-1.2,5.9%[46.1 µM]
CCC(O)(Cc1ccccn1)Cc1ccccn1,27.9%,8.3%,?,-6.7,-1.6%
Cc1cc(N/N=C/c2ccc(O)cc2O)nc(-c2ccccc2O)n1,0.0%,?,?,nt,?
O=C(N/N=C\c1ccc([N+](=O)[O-])o1)C1COc2ccccc2O1 (centres undefined),-5.8%,?,?,-84.2*,?
CC(C)(C)OC(=O)N1CCN(C(=O)c2ncn3c2c(=O)[nH]c2ccccc23)CC1,-11.2%,nt,nt,-12.2,nt
COC(=O)[C@@]1(C=C[C@@H](C)[C@H](OC)c2ccccc2Br)[C@@H]2OCCC[C@@H]21,nt,nt,-4.4%[14.2 µM],nt,nt
CCOCCCNS(=O)(=O)c1ccc(NC(=O)N2c3ccccc3Sc3ccccc32)cc1,-5.7%,?,-2.3%,-19.2,nt
